Data reported in the supplement of paper PMC9694430.

Legend:
Assay in all cases: thermal shift delta Tm vs DMSO control; higher = stronger stabilization (binding)
Settings in all cases: 12.5 µM; protein concentration 2 µM
LOC_OS01G01410-cb001 = test system: LOC_OS01G01410-cb001
Outline: (§1)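 Rice kinase domain constructs were expressed in E. coli, purified, and tested by differential scanning fluorimetry with compound added in DMSO. Each well of a 96-well plate held 19.5 μl of 2 μM kinase in 100 mM potassium phosphate pH 7.5, 150 mM NaCl, 10% glycerol and 5 × SYPRO Orange, and fluorescence was read from 25°C to 95°C at 0.05°C/s. The melting temperature shift is the mean of triplicates, taken against protein with DMSO alone after Boltzmann fitting.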

LOC_OS01G02750-cb003 = test system: LOC_OS01G02750-cb003
Outline: as §1

LOC_OS01G10900-cb004 = test system: LOC_OS01G10900-cb004
Outline: as §1

LOC_OS01G13800-cb001 = test system: LOC_OS01G13800-cb001
Outline: as §1

LOC_OS01G14860-cb001 = test system: LOC_OS01G14860-cb001
Outline: as §1

LOC_OS01G21960-cb002 = test system: LOC_OS01G21960-cb002
Outline: as §1

LOC_OS01G39600-cb002 = test system: LOC_OS01G39600-cb002
Outline: as §1

LOC_OS01G48390-cb002 = test system: LOC_OS01G48390-cb002
Outline: as §1

LOC_OS01G51400-cb002 = test system: LOC_OS01G51400-cb002
Outline: as §1

LOC_OS01G52050-cb004 = test system: T1, LOC_OS01G52050-cb004
T1 sequence (whole entry): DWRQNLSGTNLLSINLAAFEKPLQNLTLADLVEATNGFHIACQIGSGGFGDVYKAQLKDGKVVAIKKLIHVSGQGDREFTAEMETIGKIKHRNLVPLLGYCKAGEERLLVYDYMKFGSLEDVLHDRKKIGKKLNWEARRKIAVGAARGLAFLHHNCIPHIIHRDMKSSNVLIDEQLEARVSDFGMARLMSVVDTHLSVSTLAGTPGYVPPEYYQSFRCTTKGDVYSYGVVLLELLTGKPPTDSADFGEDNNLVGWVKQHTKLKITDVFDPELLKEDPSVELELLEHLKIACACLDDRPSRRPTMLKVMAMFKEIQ
Outline: as §1

LOC_OS01G57100-cb003 = test system: LOC_OS01G57100-cb003
Outline: as §1

LOC_OS01G60330-cb001 = test system: LOC_OS01G60330-cb001
Outline: as §1

LOC_OS01G60700-cb002 = test system: LOC_OS01G60700-cb002
Outline: as §1

LOC_OS01G63280-cb003 = test system: LOC_OS01G63280-cb003
Outline: as §1

LOC_OS01G67340-cb003 = test system: LOC_OS01G67340-cb003
Outline: as §1

LOC_OS01G70970-cb002 = test system: LOC_OS01G70970-cb002
Outline: as §1

LOC_OS02G07810-cb001 = test system: LOC_OS02G07810-cb001
Outline: as §1

LOC_OS02G08530-cb003 = test system: LOC_OS02G08530-cb003
Outline: as §1

LOC_OS02G14120-cb001 = test system: LOC_OS02G14120-cb001
Outline: as §1

LOC_OS02G17970-cb001 = test system: LOC_OS02G17970-cb001
Outline: as §1

SMILES | thermal shift delta Tm (LOC_OS01G01410-cb001) [°C] | thermal shift delta Tm (LOC_OS01G02750-cb003) [°C] | thermal shift delta Tm (LOC_OS01G10900-cb004) [°C] | thermal shift delta Tm (LOC_OS01G13800-cb001) [°C] | thermal shift delta Tm (LOC_OS01G14860-cb001) [°C] | thermal shift delta Tm (LOC_OS01G21960-cb002) [°C] | thermal shift delta Tm (LOC_OS01G39600-cb002) [°C] | thermal shift delta Tm (LOC_OS01G48390-cb002) [°C] | thermal shift delta Tm (LOC_OS01G51400-cb002) [°C] | thermal shift delta Tm (LOC_OS01G52050-cb004) [°C] | thermal shift delta Tm (LOC_OS01G57100-cb003) [°C] | thermal shift delta Tm (LOC_OS01G60330-cb001) [°C] | thermal shift delta Tm (LOC_OS01G60700-cb002) [°C] | thermal shift delta Tm (LOC_OS01G63280-cb003) [°C] | thermal shift delta Tm (LOC_OS01G67340-cb003) [°C] | thermal shift delta Tm (LOC_OS01G70970-cb002) [°C] | thermal shift delta Tm (LOC_OS02G07810-cb001) [°C] | thermal shift delta Tm (LOC_OS02G08530-cb003) [°C] | thermal shift delta Tm (LOC_OS02G14120-cb001) [°C] | thermal shift delta Tm (LOC_OS02G17970-cb001) [°C]
CN1CCN(CCOc2cc(OC3CCOCC3)c3c(Nc4c(Cl)ccc5c4OCO5)ncnc3c2)CC1 [Saracatinib (AZD0530)] | 0.88 | 0.03 | 0.58 | 0.11 | 0.28 | 0.14 | -0.05 | 0.23 | 0.26 | 1.72 | 0.72 | 1.51 | 1.11 | 0.03 | 0.29 | 0.9 | 0.55 | 1.2 | 8.8 | 0
CN(c1ccccc1CNc1nc(Nc2ccc3c(c2)CC(=O)N3)ncc1C(F)(F)F)S(C)(=O)=O | 2.5 | 7.01 | 2.35 | 0.34 | 5.2 | 2.72 | 8.33 | 3.62 | 1.93 | 8.95 | 2.5 | 2.26 | 1.26 | 6.35 | 3.07 | 9.4 | 1.12 | 2.68 | 8.26 | 0.68
C[C@@H]1COC(Nc2ccc3ncnc(Nc4ccc(OCc5nccs5)c(Cl)c4)c3c2)=N1 [Varlitinib] | 2.18 | 0.28 | 0.95 | 0.39 | 1.1 | 2.04 | 0.66 | 1.02 | 0.22 | 0.92 | 1.92 | 1.09 | 1.53 | 1.44 | 0.64 | 0.88 | 0.94 | 0.76 | 0.74 | 1.04
CC[C@@H]1C(=O)N(C)c2cnc(Nc3ccc(C(=O)NC4CCN(C)CC4)cc3OC)nc2N1C1CCCC1 | 1.63 | -0.86 | -0.01 | -0.37 | -0.16 | 0.05 | 0.36 | -0.02 | -0.01 | 0.06 | 0.75 | 2.55 | 0.69 | -0.22 | -0.4 | 0.34 | 0.2 | 1.93 | 0.27 | 0.02
CC(C)(C)NC(=O)c1cncn1C1CCN(c2ccc(-c3nnc(C(F)(F)F)o3)cn2)CC1 | 0.22 | 0.89 | 0.11 | -0.25 | 0.2 | 0.13 | -0.63 | 0.3 | 0.06 | 0.97 | -0.21 | 0.32 | -0.26 | -0.16 | 0.05 | 0.37 | -1.16 | 0.52 | 0.95 | -0.2
O=C(NOCC(O)CO)c1cc(Br)c(F)c(F)c1Nc1ccc(I)cc1F (stereo not given) | 0.9 | 3.49 | 1.07 | 1.05 | 1.29 | 1.44 | 0.76 | 1.12 | 0.46 | 2.46 | 2.4 | 2.2 | 1.6 | 1.18 | 0.03 | 0.55 | 2.41 | 1.08 | 1.22 | 2.02
COc1cc2ncnc(Oc3ccc(CC(=O)Nc4cnn(C(C)C)c4)cc3)c2cc1OC | 0.27 | 0 | 0.09 | -0.43 | 0.03 | 0.08 | -1.25 | 0.97 | 0.22 | -0.1 | 0.71 | 0.05 | 1.1 | 0.13 | -0.21 | 0.47 | 0.52 | 0.53 | 0.06 | 0.84
Cn1cc(-c2ccc3nnc(Sc4ccc5ncccc5c4)n3n2)cn1 | 0.49 | 0.09 | 3.13 | -0.11 | -0.13 | 0.18 | 0.17 | 0.29 | 0.08 | 0.42 | 0.37 | 0.34 | 1.28 | 0.23 | 0.43 | 0.3 | 0.16 | 1.1 | 1.81 | 0.07
CCNC(=O)Nc1ccc(-c2nc3c(c(N4CCOC[C@@H]4C)n2)CCN(C2COC2)C3)cc1 | 0.46 | 0.52 | 0.25 | 0.66 | 0.02 | 0.43 | -0.29 | 0.42 | -0.02 | 0.23 | 1.02 | 0.52 | 0.42 | 0.65 | 0.16 | 0.23 | 0.04 | 0.71 | -0.29 | -0.11
Cc1ncc(CCCN(C)C)cc1Nc1ncc2c(n1)-c1ccc(C(F)(F)F)cc1NC(=S)C2 | 0.62 | 1.24 | -0.4 | 0.18 | 0.59 | 0.78 | -0.18 | 1.07 | 0.38 | 1.48 | 1.69 | 0.92 | 1.39 | 0.8 | 0.49 | 0.65 | 0.56 | 1.89 | 0.46 | 1.61
CCN(CC)CCCC(C)Nc1ccnc2cc(Cl)ccc12 (stereo not given) [Chloroquine Phosphate] | 0.08 | 1.04 | 0.14 | 0.44 | 0.13 | 0.63 | -0.06 | -0.02 | 0 | -0.11 | 0.41 | 0.19 | 0.9 | -0.08 | 0.32 | -0.07 | 0.25 | 0.31 | 0.87 | -0.06
NC1(Cc2ccc(Cl)cc2)CCN(c2ncnc3[nH]ccc23)CC1 | 0.45 | 0.58 | -0.03 | 0.07 | 1.34 | 0.89 | 0.46 | 3.31 | 0.45 | 0.94 | 2.25 | 2.06 | 0.71 | 0.51 | 0.58 | 0.53 | 0.47 | 1.24 | 1.88 | 0.79
